Records with an inconclusive call do not appear. The source made the active and inactive calls. Calls come from the whole dose curve; as a rule, active = well fitted inhibition curve with a large enough effect; inconclusive = small, poorly fitted or top-dose-only effect; inactive = flat fitted curve, though single readings scatter.
Test system: CP256
Experiment: qHTS profiling for inhibitors of Plasmodium falciparum proliferation (AID 504749); note: nearly all actives have a fitted effect of over 60% in size;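 for activity, negative = inhibition: 0% = DMSO vehicle and full inhibition = artemisinin control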
Conditions: P. falciparum in erythrocytes, SYBR Green DNA, 72 h; series mostly up to 28.7 µM; activity, negative = inhibition: at the top concentration
In short: (§1)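 Fluorescence of SYBR Green-bound parasite DNA, read at 485/535 nm, served as the growth measure. Infected erythrocytes were cultured with compound 72 h; artemisinin (0.29 uM) and DMSO wells defined the normalization range.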
Potency is the fitted concentration of half-maximal effect.

SMILES	activity, negative = inhibition	Potency
CN(C)[C@H]1C(=O)C(C(=O)NCN2CCCC2)=C(O)[C@]2(O)C(=O)C3=C(O)c4c(O)cccc4[C@](C)(O)[C@H]3C[C@H]12	4.93% (inactive)	
C[C@]12CC[C@H]3c4ccc(O)cc4CC[C@@H]3[C@H]1CC[C@@H]2OC(=O)CCC1CCCC1	-11.5% (inactive)	
Cc1cn([C@H]2C[C@H](N=[N+]=[N-])[C@H](CO)O2)c(=O)[nH]c1=O	7.07% (inactive)	
O=C(O)[C@@H](S)[C@H](S)C(=O)O		7.94 µM (active)
CC(C)(C)NC[C@@H](O)c1ccc(O)c(CO)n1	6.69% (inactive)	
NS(=O)(=O)c1cc2c(cc1Cl)N[C@H](Cc1ccccc1)NS2(=O)=O	-17.5% (inactive)	

Test system: CP260
Experiment: as above
Conditions: P. falciparum in erythrocytes, SYBR Green DNA, 72 h; series mostly up to 28.7 µM; activity, negative = inhibition: at the top concentration
In short: as §1

SMILES	activity, negative = inhibition	Potency
CN(C)[C@H]1C(=O)C(C(=O)NCN2CCCC2)=C(O)[C@]2(O)C(=O)C3=C(O)c4c(O)cccc4[C@](C)(O)[C@H]3C[C@H]12	-10.1% (inactive)	
Cc1cn([C@H]2C[C@H](N=[N+]=[N-])[C@H](CO)O2)c(=O)[nH]c1=O	4.39% (inactive)	
O=C(O)[C@@H](S)[C@H](S)C(=O)O		5.01 µM (active)
CC(C)(C)NC[C@@H](O)c1ccc(O)c(CO)n1	4.94% (inactive)	
NS(=O)(=O)c1cc2c(cc1Cl)N[C@H](Cc1ccccc1)NS2(=O)=O	-1.1% (inactive)	

Test system: CP262
Experiment: as above
Conditions: P. falciparum in erythrocytes, SYBR Green DNA, 72 h; series mostly up to 28.7 µM; activity, negative = inhibition: at the top concentration
In short: as §1

SMILES	activity, negative = inhibition	Potency
CN(C)[C@H]1C(=O)C(C(=O)NCN2CCCC2)=C(O)[C@]2(O)C(=O)C3=C(O)c4c(O)cccc4[C@](C)(O)[C@H]3C[C@H]12	0% (inactive)	
C[C@]12CC[C@H]3c4ccc(O)cc4CC[C@@H]3[C@H]1CC[C@@H]2OC(=O)CCC1CCCC1	6.84% (inactive)	
Cc1cn([C@H]2C[C@H](N=[N+]=[N-])[C@H](CO)O2)c(=O)[nH]c1=O	-0.92% (inactive)	
O=C(O)[C@@H](S)[C@H](S)C(=O)O		6.75 µM (active)
CC(C)(C)NC[C@@H](O)c1ccc(O)c(CO)n1	4.93% (inactive)	
NS(=O)(=O)c1cc2c(cc1Cl)N[C@H](Cc1ccccc1)NS2(=O)=O	1.22% (inactive)	

Test system: CP265
Experiment: as above
Conditions: P. falciparum in erythrocytes, SYBR Green DNA, 72 h; series mostly up to 28.7 µM; activity, negative = inhibition: at the top concentration
In short: as §1

SMILES	activity, negative = inhibition	Potency
CN(C)[C@H]1C(=O)C(C(=O)NCN2CCCC2)=C(O)[C@]2(O)C(=O)C3=C(O)c4c(O)cccc4[C@](C)(O)[C@H]3C[C@H]12	5.07% (inactive)	
Cc1cn([C@H]2C[C@H](N=[N+]=[N-])[C@H](CO)O2)c(=O)[nH]c1=O	8.3% (inactive)	
O=C(O)[C@@H](S)[C@H](S)C(=O)O		8.91 µM (active)
CC(C)(C)NC[C@@H](O)c1ccc(O)c(CO)n1	0.824% (inactive)	
NS(=O)(=O)c1cc2c(cc1Cl)N[C@H](Cc1ccccc1)NS2(=O)=O	0.414% (inactive)	

Source: PubChem BioAssay (NCATS)
